Compounds with a hit are over-represented: about 7.4% of the library has one in this group of screens.
SMN2 splice enh: increases expression of the SMN2 splice variant; HEK293 SMN2-luciferase splicing reporter, luminescence, 30-36 h; AID 1458; hit rate 2.8% among 210,000; Potency, µM (highest dose often 46.1 µM), for the others: top-dose activity change, positive = activation, actives largely listed as activators; note: % of control where 0% means no effect; nearly all actives have a fitted effect of over 55% in size
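qHTS luciferase splicing reporter: luminescence rises when SMN2 exon 7 is included in transfected HEK293 cells. Compound exposure lasted 30-36 h at 37C, with 4.5 mM final sodium butyrate as control, followed by a ONE-Glo read.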
Rab9 promoter act: activates the Rab9 promoter | hit rate 2.8% among 320,000 | Huh7 Rab9 promoter-luciferase reporter, luminescence, 24 h | Potency, µM (titrated, usually from 9.22 µM), inactives show top-dose activation, negative = inhibition, most hits filed as activators; note: % of control where 0% means no effect; nearly all actives have a fitted effect of over 60% in size
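Luminescence from Amplite-detected luciferase (10 minutes, ambient) reports Rab9 promoter activation. Before that, stable Rab9-luciferase Huh7 cells (1500/well, reduced-serum OP-MEM I plus 10% FBS) were exposed to compound for 24 hours at 37C.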
FLuc counter: firefly luciferase modulation, counter-screen for miR-21 project; P08659; purified FLuc, Km substrates, luminescence inhibition; Potency, µM (highest dose often 57.5 µM), inactives show at the highest dose activity change, negative = inhibition, usual class: inhibitors; hit rate 6.9% among 360,000; AID 588342;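 note: plate controls were vehicle for no effect and reference inhibitor for full effect; nearly all actives have a fitted effect of over 55% in size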
Target sequence (P08659 whole entry, looked up): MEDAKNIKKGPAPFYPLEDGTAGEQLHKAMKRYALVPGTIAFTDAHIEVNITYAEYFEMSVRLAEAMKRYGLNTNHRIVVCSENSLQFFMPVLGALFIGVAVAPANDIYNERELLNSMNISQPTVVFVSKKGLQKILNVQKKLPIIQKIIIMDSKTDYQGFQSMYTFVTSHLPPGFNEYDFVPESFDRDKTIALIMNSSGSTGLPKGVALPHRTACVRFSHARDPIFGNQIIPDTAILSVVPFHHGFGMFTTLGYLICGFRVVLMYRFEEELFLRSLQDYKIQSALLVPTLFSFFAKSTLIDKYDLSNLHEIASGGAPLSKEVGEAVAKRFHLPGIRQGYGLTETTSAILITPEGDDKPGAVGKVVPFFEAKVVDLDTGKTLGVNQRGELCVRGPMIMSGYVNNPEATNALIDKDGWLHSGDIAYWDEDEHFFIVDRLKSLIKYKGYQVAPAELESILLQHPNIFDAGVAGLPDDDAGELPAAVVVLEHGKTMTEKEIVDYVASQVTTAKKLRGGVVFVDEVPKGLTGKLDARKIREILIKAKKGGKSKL
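Biochemical qHTS of compounds, final roughly 60 µM downward over six points, against 10 nM purified firefly luciferase using Km concentrations of substrates (10 uM D-luciferin, 10 uM ATP) in Tris acetate pH 7.5 buffer; luminescence output.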
NPC1 prom act: NPC1 promoter activation; AID 485313; hit rate 2.4% among 320,000; Potency, µM (highest dose often 9.22 µM), without a hit: at the top dose activation, usual class: activators; Huh7 NPC1 promoter luciferase reporter, 24 h; note: % of control where 0% means no effect; nearly all actives have a fitted effect of over 60% in size
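Cells: Huh7 expressing luciferase under the NPC1 promoter, 1500/well. Seeded 2 h, compound added, incubated 24 h at 37 °C. Luciferase reagent, 10 min ambient, then luminescence.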
ELG1 genotoxic: induces genotoxicity in HEK293T cells with luciferase-tagged ELG1; Potency, µM (titrated, usually from 46 µM), without a hit: at the highest dose activity change, positive = activation, most hits filed as activators; hit rate 1.3% among 330,000; HEK293T ELG1-luciferase reporter, luminescence, 16 h; note: % of control where 0% means no effect; nearly all actives have a fitted effect of over 60% in size
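Step 1: seed 2,000 HEK293T ELG1-luciferase cells per well. Step 2: add compound or DMSO, incubate 16 hr at 37 °C. Step 3: ONE-Glo, 30 min at room temperature, read luminescence.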
An asterisk follows results filed as active; ? = inconclusive; . = no result given; [ ] = another dose, or the depositor's remark. Calls come from the whole dose curve; as a rule, active = well fitted curve in the direction sought with a large enough effect; inconclusive = small, poorly fitted or top-dose-only effect, or another doubt; inactive = no such curve, though single readings can be large; an effect the other way counts as inactive or inconclusive. Potency is the fitted concentration of half-maximal effect.

SMILES | SMN2 splice enh | Rab9 promoter act | FLuc counter | NPC1 prom act | ELG1 genotoxic
COc1cccc(CC(=O)OCC(=O)c2cc(OC)c(OC)c(OC)c2)c1 | . | . | . | . | 3.7%
O=C(CCSc1ccccc1)NCCSCc1ccco1 | . | 0.2% | 19µM* | 3.4% | -0.5%
CC(=O)Nc1ccc(NC(=O)C2CCN(c3c(NC(C)=O)c(C)nn3-c3ccccc3)CC2)cc1 | . | . | 1.9% | . | .
COC(=O)c1c(SCC(=O)Nc2cc(C)cc(C)c2)[nH]c2ccccc2c1=O | 12.9% | . | ? | . | .
O=C(COC(=O)c1ccco1)NCc1ccccc1Cl | 0.0% | 1.2% | 26.9µM* | 7.1% | 3.7%
Cc1ccc2c(c1)N=C(c1ccccc1)CC(C(Cl)Cl)=N2 | . | 3.16µM* | 8.49µM* | ? | ?
O=C(N/N=C/c1cccs1)c1cnccn1 | -15.2% | 8.9% | ? | -0.6% | 8.9%
CCn1c(C)cc(C(=O)CN2C(=O)c3ccccc3S2(=O)=O)c1C | . | ? | . | ? | 1.4%
Cc1nn(-c2ccccc2)c(Cl)c1/C=N/Nc1nc2ccccc2[nH]1 | . | 0.447µM* | 0.477µM* | 0.562µM* | 2.59µM*
Cc1ccc(NC(=O)Nc2cnc3ccccc3c2)cc1 | 12.6µM* | 1.26µM* | ? | 2.24µM* | ?
O=C(C[C@@H]1C/C=C\CC[C@@H](Cc2ccc(F)cc2)C(=O)OC[C@@H](Cc2ccccc2)NC1=O)NCCO | . | . | . | . | -0.8%
CNc1nc(N)c(C(=O)Nc2cc(C)on2)s1 | 14.1µM* | ? | ? | ? | 13.0%
O=C(Nc1ccc(F)cc1)C1CCN(S(=O)(=O)c2cccc3nonc23)CC1 | . | -0.5% | 0.0% | 2.5% | -3.5%
C/C(=N/Oc1nc(C)cc(C)n1)c1ccc(Cl)cc1Cl | -14.1% | -0.9% | 7.0% | -1.0% | -0.6%
Oc1cccc(-c2nc3ccc4ccccc4c3c3c2CCC3)c1 | ? | ? | 6.01µM* | ? | 18.1%
Cc1cc(C)cc(C(=O)Nc2ccc(N3CCCC3)cc2)c1 | 8.91µM* | 1µM* | 1.9µM* | 2.24µM* | ?
CCN(C(=O)CSc1nc2ccccc2n1Cc1cc(C)ccc1C)c1ccccc1 | . | . | -7.1% | . | .
Cc1cccc(CNC(=O)c2ccc3nc(Cc4ccccc4F)oc3c2)n1 | . | 3.55µM* | 26.9µM* | 3.55µM* | ?
CC(C)NC(=O)N1CCC2(CC1)CCN(C(=O)c1cnccn1)CC2 | -7.1% | . | . | . | .
Cc1ccc(N=C2C(=O)Nc3ccccc32)cc1 | . | -0.5% | ? | 2.7% | -2.6%
O=c1cc(O)c2ccc(O)cc2o1 | . | 7.7% | -0.6% | 0.0% | 1.5%
COc1ccc(/C=C2\Sc3ccc(C(=O)NCC4CCCO4)cc3N(C)C2=O)cc1 (configuration not stated) | . | -4.3% | ? | 1.6% | 0.8%
O=C(NCCSCc1ccco1)Nc1cccc(Cl)c1 | ? | ? | 16.9µM* | ? | 10.1%
COCCn1c(-c2ccccc2)nc2oc3ccccc3c(=O)c2c1=O | -1.9% | 4.2% | 3.3% | -3.7% | -0.9%
CC(C)(C)n1ncc2c(=O)n(Cc3c(F)cccc3Cl)cnc21 | -15.2% | 3.6% | 23.9µM* | 20.1% | -9.0%
SMILES | SMN2 splice enh | Rab9 promoter act | FLuc counter | NPC1 prom act | ELG1 genotoxic
CC(=O)Nc1cccc(NC(=O)c2cc3ccccc3o2)c1 | 11.2µM* | ? | 3.38µM* | 3.55µM* | 5.8µM*
COC(=O)c1c(C)[nH]c(C(=O)CSc2ccc(Cl)cc2)c1C | 11.2µM* | 2.51µM* | 4.78µM* | 3.98µM* | ?
Cc1ccc2nc(C)cc(N/N=C/c3cccc(O)c3)c2c1 | . | -0.7% | 0.3% | -0.5% | -2.3%
COC(=O)c1ccccc1NC(=O)c1ccc(-c2cccc(Cl)c2)o1 | 10µM* | 19.3% | 3.0% | ? | ?
Cc1ccsc1C1NC(=O)c2c(sc3c2CCCC3)N1 (configuration not stated) | 15.8µM* | ? | 16.9µM* | ? | ?
COc1ccc(NC(=O)CSc2ccccc2)c([N+](=O)[O-])c1 | ? | ? | 26.9µM* | ? | ?
Cc1cc(/C=C2\SC(=S)N(Cc3ccco3)C2=O)c(C)n1-c1ccccc1 | . | 3.55µM* | 3.01µM* | ? | 5.17µM*
CCNc1nc(N)nc(Oc2ccc(OCC(=O)OC)nn2)n1 | -0.5% | . | -5.6% | . | .
CC(C)(C)C(=O)[C@H](C(c1ccccc1)N1CCOCC1)N1CCOCC1 (some centres not stated) | 0.9%[9.22 µM] | . | . | . | .
COc1cc(/C=C2\SC(=S)N(Nc3ccccc3)C2=O)ccc1O | 4.0%[1.84 µM] | 20.0% | 5.36µM* | -3.5% | ?
Cc1cccc(/C(N)=N/OC(=O)CCCc2ccccc2)c1 | . | 8.9% | 9.53µM* | 13.5% | ?
C/C(=N\Nc1nncc2ccccc12)c1ccc(C(C)(C)C)cc1 | . | 17.5%[1.84 µM] | 7.57µM* | ? | 17.6%
CCOC(=O)CNC(=O)CSc1nnc(NC(=O)c2ccc(C)cc2)s1 | 5.01µM* | 0.562µM* | 0.601µM* | 1.78µM* | ?
N#Cc1cc2ccccc2nc1SCc1ccccn1 | 11.2µM* | 2.2% | 16.9µM* | -1.0% | 7.31µM*
O=C(NCCc1ccc(Cl)cc1)c1ccc2c(c1)N(Cc1ccc(Cl)cc1)C(=O)CS2 | -10.6% | . | -11.2% | . | .
C=C(N(C)C)[C@]1(C)C[C@H]1[C@H](NC(=O)CNC(=O)OCc1ccccc1)c1ccccc1 | -22.7% | . | . | . | .
O=C(Nc1nc2nc(-c3ccccc3)cc(=O)n2[nH]1)c1ccc(F)cc1 | -2.9% | 20.2% | ? | 5.1% | .
O=C(NCCS(=O)(=O)NCc1ccccc1Cl)c1ccc2c(c1)OCO2 | . | -0.8% | -0.9% | -2.9% | 3.4%
O=C(Nc1ccccc1)N(Cc1c[nH]c2ccccc12)C1CCCCCC1 | 2.6% | . | -6.1% | . | .
O=C1/C(=C/N(C(=O)c2ccco2)c2ccc(Br)cc2)Sc2ccccc21 | . | ? | 0.338µM* | ? | 11.6µM*
CCN(CC)C(=O)CN1CCC(c2nc3cc(C)c(C)cc3[nH]2)CC1 | . | 0.3% | 1.0% | 1.3% | -0.8%
O=C(CSc1nnc(SCc2cccc3ccccc23)s1)N/N=C/c1c[nH]c2ccccc12 | -26.0% | -1.0% | ? | 0.0% | -6.1%
CCN(CC)S(=O)(=O)c1ccc(NC(=O)CCc2c(C)nc3cc(-c4ccc(Cl)cc4)nn3c2C)cc1 | -0.3% | . | ? | . | .
COc1ccc2c(c1)O/C(=C\c1sccc1C)C2=O | ? | ? | 0.169µM* | ? | 18.4µM*
CC(/C=N/Nc1ccc2nncn2n1)=C\c1ccccc1 | . | 11.8% | 15.1µM* | 2.4% | 4.9%
Cc1cc(C)c2oc(-c3cccc(NC(=O)COc4ccccc4Cl)c3C)nc2c1 | 11.9% | . | 0.3% | . | .
O=C1Nc2ccccc2/C1=C/c1cnc(-c2ccccc2)[nH]1 | . | 3.98µM* | ? | 2.82µM* | ?
Cc1cccc(NC(=O)COc2ccccc2)c1 | 17.4% | 12.7% | 3.5%[2.3 µM] | 1.7% | ?
